Source: PubChem BioAssay (NCI)
This is part of a sample that, as a whole, favours compounds with a hit. Of some 83,000 tested, about 20% had one in any assay.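 Cell lines were cultured in 96-well plates, exposed to a single compound concentration, and assessed for percent growth 48 hours later.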 The source made the active and inactive calls. Rule for the calls: active = growth percent below 10; inactive = the rest.

What was measured:
Assay in all cases: NCI-60 one-dose screen, 48 h (100 = growth as untreated, 0 = no growth, -100 = all killed)
Settings in all cases: 10 µM unless noted
NCI-H226 lung = system: NCI-H226 lung
NCI-H322M lung = system: NCI-H322M lung
HOP-62 NSCLC = system: HOP-62 NSCLC
NCI-H460 lung = system: NCI-H460 lung
HOP-92 NSCLC = system: HOP-92 NSCLC
NCI-H522 lung = system: NCI-H522 lung
A549/ATCC NSCLC = system: A549/ATCC NSCLC
786-0 renal = system: 786-0 renal
COLO 205 colon = system: COLO 205 colon
DU-145 prostate = system: DU-145 prostate
K-562 leukemia = system: K-562 leukemia
MALME-3M melanoma = system: MALME-3M melanoma
MDA-MB-231 breast = system: MDA-MB-231 breast
RXF 393 renal = system: RXF 393 renal
SF-268 CNS = system: SF-268 CNS
SF-295 CNS = system: SF-295 CNS
SF-539 CNS = system: SF-539 CNS
UACC-257 melanoma = system: UACC-257 melanoma
M14 melanoma = system: M14 melanoma
HCT-15 colon = system: HCT-15 colon

Measured: growth

Cc1ccccc1NC(=O)/C=C/c1ccc(OCCOc2ccc3c(C)cc(=O)oc3c2)cc1
inactive: NCI-H226 lung 92.9% | NCI-H322M lung 92.2% | HOP-62 NSCLC 110% | NCI-H460 lung 91.8% | HOP-92 NSCLC 93.1% | NCI-H522 lung 85.1% | A549/ATCC NSCLC 95.7% | 786-0 renal 110% | COLO 205 colon 103% | DU-145 prostate 100% | K-562 leukemia 88.8% | MALME-3M melanoma 89.7% | MDA-MB-231 breast 91.8% | RXF 393 renal 95.3% | SF-268 CNS 89.2% | SF-295 CNS 104% | SF-539 CNS 50.8% | UACC-257 melanoma 101% | M14 melanoma 98.2% | HCT-15 colon 74.7%

C#C[C@]1(O)CC[C@H]2[C@@H]3CC=C4c5sc(-c6ccc(F)cn6)nc5CC[C@]4(C)[C@H]3CC[C@@]21C
inactive: NCI-H226 lung 55.8% | NCI-H322M lung 65.4% | HOP-62 NSCLC 24.6% | NCI-H460 lung 10.4% | HOP-92 NSCLC 49.2% | NCI-H522 lung 56.9% | A549/ATCC NSCLC 37.2% | COLO 205 colon 92.2% | DU-145 prostate 47.3% | MALME-3M melanoma 67.6% | MDA-MB-231 breast 17.1% | SF-268 CNS 23% | M14 melanoma 36.7% | HCT-15 colon 30.5%
active: 786-0 renal -62.5% | K-562 leukemia 6.31% | RXF 393 renal -50.7% | SF-295 CNS -70.6% | SF-539 CNS -45.8% | UACC-257 melanoma -31.8%

Cc1cc(C(=O)Nc2sc3c(c2C(N)=O)CCC(=O)C3)ccc1OCCN1CCCCC1
inactive: NCI-H226 lung 109% | NCI-H322M lung 111% | HOP-62 NSCLC 119% | NCI-H460 lung 99.4% | HOP-92 NSCLC 113% | NCI-H522 lung 90.8% | A549/ATCC NSCLC 81.1% | 786-0 renal 111% | COLO 205 colon 106% | DU-145 prostate 99.2% | K-562 leukemia 53.2% | MALME-3M melanoma 102% | MDA-MB-231 breast 101% | RXF 393 renal 112% | SF-268 CNS 99.4% | SF-295 CNS 113% | SF-539 CNS 94.2% | UACC-257 melanoma 107% | M14 melanoma 108% | HCT-15 colon 83.3%

Cc1ccc(C(=O)Nc2cccc(C(F)(F)F)c2)cc1Nc1nc(-c2cnccn2)nc2c1cnn2C
inactive: NCI-H226 lung 71.6% | NCI-H322M lung 73% | HOP-62 NSCLC 46.6% | NCI-H460 lung 69.9% | HOP-92 NSCLC 35.3% | NCI-H522 lung 73.2% | A549/ATCC NSCLC 70.8% | 786-0 renal 74% | COLO 205 colon 20.4% | DU-145 prostate 96.6% | MDA-MB-231 breast 25.3% | RXF 393 renal 78% | SF-268 CNS 81.8% | SF-295 CNS 79% | SF-539 CNS 60.6% | UACC-257 melanoma 26.1% | M14 melanoma 15.7% | HCT-15 colon 81.3%
active: K-562 leukemia 3.86% | MALME-3M melanoma -15.3%

CCOC(=O)c1csc(NC(=O)CSc2nc3sc4c(c3c(=O)n2-c2ccc(Cl)cc2)CCCC4)n1
inactive: NCI-H226 lung 101% | NCI-H322M lung 101% | HOP-62 NSCLC 101% | NCI-H460 lung 100% | HOP-92 NSCLC 77.8% | NCI-H522 lung 93.3% | A549/ATCC NSCLC 98.6% | 786-0 renal 103% | COLO 205 colon 133% | DU-145 prostate 107% | K-562 leukemia 93.4% | MALME-3M melanoma 104% | MDA-MB-231 breast 94.6% | RXF 393 renal 100% | SF-268 CNS 89% | SF-295 CNS 91.9% | SF-539 CNS 104% | UACC-257 melanoma 100% | M14 melanoma 93.1% | HCT-15 colon 97.7%

Cc1c(NC(=O)CSc2nc3sc4c(c3c(=O)n2-c2ccc(Cl)cc2)CCCC4)c(=O)n(-c2ccccc2)n1C
inactive: NCI-H226 lung 108% | NCI-H322M lung 94.9% | HOP-62 NSCLC 99.3% | NCI-H460 lung 96.8% | HOP-92 NSCLC 96.3% | NCI-H522 lung 96.8% | A549/ATCC NSCLC 81.2% | 786-0 renal 102% | COLO 205 colon 106% | DU-145 prostate 89.4% | K-562 leukemia 90.2% | MALME-3M melanoma 102% | MDA-MB-231 breast 93.4% | RXF 393 renal 104% | SF-268 CNS 80.3% | SF-295 CNS 95.5% | SF-539 CNS 89.5% | UACC-257 melanoma 102% | M14 melanoma 95.2% | HCT-15 colon 93.3%

CCN1C(=S)N(CC)C2C1N=C(SC)N2/N=C/C=C/c1ccccc1[N+](=O)[O-] (stereo not given)
inactive: NCI-H226 lung 92.9% | NCI-H322M lung 92.3% | HOP-62 NSCLC 99.7% | NCI-H460 lung 93.5% | HOP-92 NSCLC 79.7% | NCI-H522 lung 93.6% | A549/ATCC NSCLC 92.8% | 786-0 renal 101% | COLO 205 colon 120% | DU-145 prostate 101% | K-562 leukemia 68.1% | MALME-3M melanoma 93.8% | MDA-MB-231 breast 89.7% | RXF 393 renal 115% | SF-268 CNS 88.5% | SF-295 CNS 90.4% | SF-539 CNS 81.1% | UACC-257 melanoma 109% | M14 melanoma 108% | HCT-15 colon 79.2%

Cc1sc2c(c1C)c(=O)nc1c(-c3nc(-c4ccc(F)cc4)no3)n[nH]n12
inactive: NCI-H226 lung 93.1% | NCI-H322M lung 103% | HOP-62 NSCLC 91.8% | NCI-H460 lung 107% | HOP-92 NSCLC 91.2% | NCI-H522 lung 100% | A549/ATCC NSCLC 106% | 786-0 renal 99.4% | COLO 205 colon 119% | DU-145 prostate 109% | K-562 leukemia 103% | MALME-3M melanoma 96.6% | MDA-MB-231 breast 95.5% | RXF 393 renal 120% | SF-268 CNS 103% | SF-295 CNS 98.4% | SF-539 CNS 93.7% | UACC-257 melanoma 105% | M14 melanoma 107% | HCT-15 colon 92.5%

O=C(CCN1C(=O)/C(=C/c2ccccc2)SC1=S)N1CCOCC1
inactive: NCI-H226 lung 104% | NCI-H322M lung 87.2% | HOP-62 NSCLC 114% | NCI-H460 lung 99.3% | HOP-92 NSCLC 94.6% | NCI-H522 lung 58.3% | A549/ATCC NSCLC 101% | 786-0 renal 82.6% | COLO 205 colon 119% | DU-145 prostate 77.3% | K-562 leukemia 43.1% | MALME-3M melanoma 72.9% | MDA-MB-231 breast 75.9% | RXF 393 renal 77.1% | SF-268 CNS 97.7% | SF-295 CNS 98.1% | SF-539 CNS 91.8% | UACC-257 melanoma 91.4% | M14 melanoma 76.8% | HCT-15 colon 53.7%

Clc1ccc2oc3c(OCCCn4ccnc4)c4ccccc4nc3c2c1
inactive: NCI-H226 lung 88.5% | NCI-H322M lung 73.2% | HOP-62 NSCLC 87.4% | NCI-H460 lung 32.6% | HOP-92 NSCLC 53% | NCI-H522 lung 44% | A549/ATCC NSCLC 62% | 786-0 renal 46.5% | COLO 205 colon 36% | DU-145 prostate 64.1% | K-562 leukemia 45.2% | MALME-3M melanoma 97.9% | MDA-MB-231 breast 65.7% | RXF 393 renal 57.9% | SF-268 CNS 67.7% | SF-295 CNS 54% | SF-539 CNS 65.1% | UACC-257 melanoma 96.4% | M14 melanoma 93.6% | HCT-15 colon 40.4%

Clc1ccc2oc3c(NCCCn4ccnc4)c4ccccc4nc3c2c1
inactive: NCI-H226 lung 40% | NCI-H322M lung 41.5% | HOP-62 NSCLC 66.2% | HOP-92 NSCLC 47.2% | NCI-H522 lung 48.3% | A549/ATCC NSCLC 32.7% | COLO 205 colon 55.2% | DU-145 prostate 21.9% | MALME-3M melanoma 57.1% | MDA-MB-231 breast 27.1% | RXF 393 renal 23.9% | SF-268 CNS 38.3% | SF-295 CNS 30.2% | SF-539 CNS 24.3% | UACC-257 melanoma 78.3% | M14 melanoma 49.7% | HCT-15 colon 13%
active: NCI-H460 lung -25.9% | 786-0 renal 6.65% | K-562 leukemia 4.86%

O=C1[C@H]2Cc3c([nH]c4ccccc34)[C@@H](c3ccc(Br)cc3)N2C(=O)CN1C1CCN(Cc2ccccc2)CC1
inactive: NCI-H226 lung 39.5% | NCI-H322M lung 67% | HOP-62 NSCLC 54% | NCI-H460 lung 30% | HOP-92 NSCLC 28.9% | A549/ATCC NSCLC 20.7% | 786-0 renal 41.1% | COLO 205 colon 12.7% | DU-145 prostate 38.8% | MALME-3M melanoma 62.2% | MDA-MB-231 breast 49% | RXF 393 renal 42.7% | SF-268 CNS 37.5% | SF-295 CNS 32.4% | SF-539 CNS 65.4% | UACC-257 melanoma 53.3% | M14 melanoma 35.8% | HCT-15 colon 15.8%
active: NCI-H522 lung -36.7% | K-562 leukemia -28.2%

CC1=C(C)C(=O)C(Nc2cccc(C(F)(F)F)c2)=C(Cl)C1=O
inactive: NCI-H226 lung 90.9% | NCI-H322M lung 101% | HOP-62 NSCLC 91% | NCI-H460 lung 94.9% | HOP-92 NSCLC 48.9% | NCI-H522 lung 17.7% | A549/ATCC NSCLC 96.8% | 786-0 renal 102% | COLO 205 colon 102% | DU-145 prostate 99.7% | MALME-3M melanoma 94.4% | MDA-MB-231 breast 19% | RXF 393 renal 97.8% | SF-268 CNS 94.3% | SF-295 CNS 96.2% | SF-539 CNS 93.4% | UACC-257 melanoma 78.5% | M14 melanoma 85.2% | HCT-15 colon 65.7%
active: K-562 leukemia 3.78%

CC(C)NC(=O)c1cc(-c2ccc(NC(=O)Nc3ccc(N4CCOCC4)c(C(F)(F)F)c3)cc2)nc2cccnc12
active: RXF 393 renal -9.17% | SF-295 CNS 1.17%
inactive: NCI-H226 lung 80% | NCI-H322M lung 91.2% | HOP-62 NSCLC 43.9% | NCI-H460 lung 55.2% | HOP-92 NSCLC 72.3% | NCI-H522 lung 87% | A549/ATCC NSCLC 62.4% | 786-0 renal 17% | COLO 205 colon 99.7% | DU-145 prostate 78.9% | K-562 leukemia 24.6% | MALME-3M melanoma 68.3% | MDA-MB-231 breast 48.7% | SF-268 CNS 77.5% | SF-539 CNS 20.9% | UACC-257 melanoma 94.4% | M14 melanoma 73.2% | HCT-15 colon 68.1%
